The full ranking holds about 4,100 sequences; the median of “RBNS R-value (6-mer enrichment in protein-bound RNA vs input library)” is about 0.96, and the highest 2% start at about 2.4. The list comes from a sample in which the highest values are over-represented; it also holds similar and randomly drawn sequences.
Tested on: PyIESI-1 RRM domain (Plasmodium yoelii PY17X_0911200 aa 795-956, GST fusion)
Test: RBNS R-value (6-mer enrichment in protein-bound RNA vs input library) (ratio); higher = stronger binding preference; the methods of the paper give 50 / 100 / 500 nM protein instead
Description: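 RNA Bind-n-Seq: recombinant GST-tagged IESI-1 RRM domain was incubated at room temperature with a random 40-nt in vitro transcribed RNA library at 250, 500 or 1000 nM protein. Bound RNA was pulled down on glutathione beads and sequenced. R-value is the enrichment of each 6-mer in the bound RNA relative to the input library. Each 6-mer sits inside the random 40-mer context, not as an isolated oligo. Values are replicate 1 only.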

Sequence | RBNS R-value (protein concentration: 250 nM) | RBNS R-value (protein concentration: 500 nM) | RBNS R-value (protein concentration: 1000 nM)
UCUGAC | 1.13 | 1.12 | 1.13
UAUGUC | 0.642 | 0.672 | 0.661
CGAUGG | 2.05 | 1.98 | 2
UCCAGG | 1 | 1 | 1
AUAUAA | 0.522 | 0.55 | 0.539
GCUGAC | 1.21 | 1.23 | 1.23
CGGAUG | 1.22 | 1.18 | 1.18
GGGCCG | 1 | 1.01 | 0.999
CGACAG | 1.01 | 0.998 | 0.998
AGGAUG | 1.22 | 1.18 | 1.18
CAUUUA | 0.421 | 0.449 | 0.427
AUGCAG | 1.15 | 1.16 | 1.18
AUGAUA | 4.79 | 4.63 | 5.14
CUGACA | 1.26 | 1.25 | 1.26
GUUGAC | 1.02 | 1.02 | 1.01
GCGGGC | 1.09 | 1.09 | 1.07
UGCGCU | 1.27 | 1.25 | 1.26
UGGGUA | 0.987 | 1.02 | 0.989
CGGGUA | 0.923 | 0.929 | 0.9
UUGAGA | 1.31 | 1.32 | 1.31
GAUUGG | 2.35 | 2.26 | 2.17
AAUUGA | 2.42 | 2.26 | 2.31
UGAUGU | 7 | 6.29 | 6.39
GUGAUA | 2.97 | 2.94 | 3.2
AGAUUC | 1.47 | 1.49 | 1.58

Sequence | RBNS R-value (protein concentration: 250 nM) | RBNS R-value (protein concentration: 500 nM) | RBNS R-value (protein concentration: 1000 nM)
AAUGAC | 1.19 | 1.23 | 1.25
UUGAUC | 2.63 | 2.7 | 2.9
AUUUGA | 2.85 | 2.67 | 2.75
UCGCGU | 0.843 | 0.85 | 0.835
AGGAUU | 1.06 | 1.04 | 0.995
UCGGAA | 0.911 | 0.907 | 0.87
ACACUC | 1.07 | 1.05 | 1.07
AAUUAG | 0.641 | 0.657 | 0.639
GAUUGA | 3.24 | 3.03 | 3.05
AGUGAA | 0.884 | 0.89 | 0.844
GAGGAC | 1.09 | 1.06 | 1.02
GCCAGU | 0.86 | 0.901 | 0.892
UGAUGA | 9.09 | 7.87 | 7.73
CCUGAA | 1.23 | 1.24 | 1.23
CGGUGA | 1.36 | 1.39 | 1.35
GCUGAU | 3.92 | 3.7 | 3.79
GCAAGC | 0.92 | 0.933 | 0.931
AGUCCU | 0.811 | 0.839 | 0.826
UCCCAA | 0.972 | 0.967 | 0.987
CUCUGA | 1.97 | 1.91 | 1.94
UCACCA | 0.862 | 0.849 | 0.9
ACUGAC | 1.18 | 1.16 | 1.18
GAUUUU | 3.71 | 3.43 | 3.56
UGCUUU | 1.1 | 1.15 | 1.18
CUGAUC | 2.39 | 2.38 | 2.58

Sequence | RBNS R-value (protein concentration: 250 nM) | RBNS R-value (protein concentration: 500 nM) | RBNS R-value (protein concentration: 1000 nM)
CGAAUG | 1.41 | 1.37 | 1.35
AACUUC | 0.893 | 0.92 | 0.901
CAUUAG | 0.57 | 0.593 | 0.579
CUGAAC | 1.05 | 1.06 | 1.05
GACUCG | 1.11 | 1.13 | 1.07
CUUGAC | 1.61 | 1.59 | 1.61
CUCACG | 0.951 | 0.969 | 0.993
GUGUGA | 1.5 | 1.51 | 1.48
AUAUGA | 1.78 | 1.74 | 1.84
AGUGUA | 0.664 | 0.68 | 0.657
CAAUCG | 0.873 | 0.879 | 0.886
UAUGAC | 0.93 | 0.947 | 0.974
UUGAUG | 7.94 | 6.95 | 6.96
AGGCUU | 0.943 | 0.943 | 0.919
CCGAUU | 2.3 | 2.23 | 2.34
GUGAGA | 1.03 | 1.06 | 0.984
UCUUCC | 0.978 | 1.01 | 1.03
CGAUGC | 2.07 | 2.1 | 2.31
UUUGAU | 6.28 | 5.82 | 6.05
UCUGGC | 1.18 | 1.18 | 1.17
CGUGAG | 0.911 | 0.913 | 0.868
UAUGGC | 1.41 | 1.37 | 1.34
GCGACC | 1.08 | 1.08 | 1.09
CUUGAU | 4.89 | 4.7 | 4.93
CAUGGC | 1.06 | 1.08 | 1.1

Sequence | RBNS R-value (protein concentration: 250 nM) | RBNS R-value (protein concentration: 500 nM) | RBNS R-value (protein concentration: 1000 nM)
AUAAAA | 0.85 | 0.843 | 0.844
UGUGAU | 3.77 | 3.62 | 3.78
GUGAAU | 0.995 | 1 | 0.944
CUGAUA | 3.66 | 3.59 | 3.88
GAUACC | 1.83 | 1.85 | 1.99
CAUGUG | 1.02 | 1.04 | 1.03
AUAGUC | 0.632 | 0.65 | 0.627
GCUACG | 0.896 | 0.915 | 0.905
AGAUAA | 0.936 | 1 | 1.02
GUGAAG | 0.939 | 0.946 | 0.891
GAGGAG | 1.12 | 1.09 | 1.02
GAUGGU | 1.92 | 1.85 | 1.9
AUACCA | 0.709 | 0.723 | 0.733
UUGAAG | 1.08 | 1.11 | 1.08
CGAUGA | 3.48 | 3.36 | 3.47
UUGACC | 1.42 | 1.42 | 1.47
UGAUAU | 3.72 | 3.77 | 4.19
AACCUG | 1.37 | 1.36 | 1.38
AUUGAU | 5.75 | 5.29 | 5.52
UUUGAA | 1.15 | 1.15 | 1.13
GGAUAC | 0.904 | 0.919 | 0.891
CAUGCC | 0.921 | 0.929 | 0.99

— the supplement of paper PMC13392028
